Assay outcomes (PubChem)
FMDV inh – High Throughput Screening for Foot and Mouth Disease Virus Antivirals; FMDV antiviral cell-based qHTS; Potency, µM (top dose mostly 57.9 µM), without a hit: at the highest dose activity change, negative = inhibition, usual class: inhibitors; 410,000 compounds, 1.2% hits; calls by dose curve; tested in HEK293T cells; further: read-out not given here; nearly all actives have a fitted effect of over 45% in size
Sm TGR block – qHTS Assay for the Inhibitors of Schistosoma Mansoni Peroxiredoxins; 360,000 compounds, 3% hits; Schistosoma mansoni thioredoxin glutathione reductase (TGR), Q962Y6; Potency, µM (doses to about 114 µM), for inactives: at the top dose activity change, negative = inhibition, hits mostly inhibitors; purified TGR, DTNB reduction, TNB absorbance 405 nm; further: nearly all actives have a fitted effect of over 60% in size
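Kinetic colorimetric format: TGR-catalysed, NADPH-driven DTNB reduction monitored via TNB absorbance. Enzyme dispensed at 20 nM; compound exposure 15 min at room temperature before reaction start.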
RE007 growth inh – qHTS Assay for Inhibitors of the HIV-1 protein Vpr; AID 651644, 2012; Potency, µM (doses to about 92.2 µM), for inactives: top-dose activity change, negative = less growth, most hits filed as inhibitors; S. pombe RE007 Vpr strain, BacTiter-Glo ATP luminescence, 24 h; 360,000 compounds, 0.21% hits; active means well fitted falling curve with a large enough effect; inconclusive means small, poorly fitted or top-dose-only effect; inactive means no such curve, though single readings can be large or run the other way; further: nearly all actives have a fitted effect of over 50% in size
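Fission yeast strain RE007, carrying one chromosomally integrated HIV-1 vpr copy, was seeded at OD 0.01 in PMG+AL medium with 23 nL pinned compound. After 24 h at 30 °C and 99% humidity, viability was read by BacTiter-Glo luminescence.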
TbPYK inhibitor – qHTS of Trypanosoma Brucei Inhibitors. Potency, µM (series often up to 76.8 µM), inactives show at the top dose activity, negative = inhibition, usual class: inhibitors. TbPYK enzyme, Kinase-Glo Plus ATP luminescence, 45 min. 410,000 compounds, 0.12% hits; further: nearly all actives have a fitted effect of over 50% in size
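Activity of T. brucei pyruvate kinase was followed by Kinase-Glo Plus luminescence after the enzyme reacted 45 min at room temperature with 130 uM ADP (final) and substrate. Test compounds were added before ADP at multiple concentrations.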
* hit, by the source's call; ? = inconclusive; · = no result given. Hits are enriched below; roughly 3.7% of the tested compounds scored in any of these assays. Unless noted, the call rests on the fitted dose curve; in most records, active means well fitted curve in the direction sought with a large enough effect; inconclusive means small, poorly fitted or top-dose-only effect, or another doubt; inactive means no such curve, though single readings can be large; an effect the other way counts as inactive or inconclusive. On the % scale 0 is the no-effect control and ±100 the full control effect; potency means the concentration at half of the fitted maximal effect.

SMILES	FMDV inh	Sm TGR block	RE007 growth inh	TbPYK inhibitor
Nc1nn(-c2ccccc2)nc1C(=O)OCc1c(F)cccc1Cl	41%	13%	·	-7%
N#Cc1nc(-c2ccco2)oc1NCc1ccc(F)cc1	-8%	45%	9%	0%
COc1ccc(C(c2nnnn2CCc2ccccc2)N2CCN(C)CC2)cc1OC (configuration not stated)	3%	89µM*	9%	-15%
COc1ccccc1NC(=O)CSC1=Nc2ccccc2N=C(c2ccc(F)cc2)C1	-17%	0%	·	2%
CC(C)COCC1CC2(CC(C)(c3csc(N)n3)OC2=O)C(=O)O1 (configuration not stated)	9%	?	-12%	-1%
N#Cc1ccc(CSc2nnc(Cc3cccs3)n2Cc2ccco2)cc1	-19%	11µM*	-23%	?
O=C(NCc1ccc2c(c1)OCO2)c1nc(S(=O)(=O)Cc2ccccc2)ncc1Cl	16µM*	3.2µM*	1%	5%
COc1cc(/C=N/O)ccc1OCc1ccc(C(=O)O)cc1	4.5µM*	4%	-5%	4%
CCc1cc(=O)[nH]c(SCc2nc(-c3cccc(Cl)c3)no2)n1	-26%	0%	·	-6%
CC(C)Cn1c(-c2ccc(S(=O)(=O)N3CCCC3)cc2)csc1=Nc1ccccc1	0%	-3%	·	0%
COc1ccc(C(=O)/C=C/c2cc(C(=O)O)cc3c2OCOC3)c(O)c1	?	?	-16%	-5%
C=CCC(O)(CCN1CCCCC1)c1ccccc1 (configuration not stated)	-29%	25µM*	3%	2%
CCN(CC)S(=O)(=O)c1ccc(C(=O)NCCSc2c(-c3ccc(OC)cc3)[nH]c3ccccc23)cc1	-3%	-3%	·	0%
Cc1cccc(NC(=O)CN2C(=O)N/C(=C\c3ccc(-c4cccc(C(=O)O)c4)o3)C2=O)c1	15%	56µM*	2%	-27%
CCc1nnc(NS(=O)(=O)c2ccc(NC(=S)NC(=O)c3ccc(F)cc3)cc2)s1	1%	45µM*	-3%	3%
NC(Cc1ccc(OC(F)F)cc1)C(=O)O (configuration not stated)	-11%	35µM*	8%	6%
Cc1cc2n(n1)SC(Nc1ccc(F)c(Cl)c1)N2 (configuration not stated)	53%	8.9µM*	-9%	-10%
O=C(/C=C/c1ccc(Br)cc1)c1ccc(NC2=NCCCS2)cc1	16µM*	-2%	-17%	3%
CCOC(=O)c1cc(-c2ccc(C)cc2)n(CC(=O)Nc2ccc(OC)cc2OC)c1C	0%	1%	·	1%
CCC1(c2ccccc2)NC(=O)N(CC(=O)Nc2cc(S(=O)(=O)N3CCCCC3)ccc2N(C)C)C1=O (configuration not stated)	1%	4%	1%	7%
Cc1cccc(NS(=O)(=O)c2c(C)nc3sccn3c2=O)c1C	39%	-6%	·	2%
Fc1ccc(-[n+]2nc(Nc3ccccc3)sc2-c2c3ccccc3cc3ccccc23)cc1	40µM*	-1%	-10%	1%
O=C(Nc1ccc(F)cc1)N1CCN(c2ncccn2)CC1	8%	0%	0%	-13%
CCOC(=O)C1CCN(Cc2ccccc2C(F)(F)F)CC1	-17%	-25%	6%	20%
CCCC(=O)NC(=S)Nc1cccc2c(O)cccc12	33%	14µM*	-7%	-18%
SMILES	FMDV inh	Sm TGR block	RE007 growth inh	TbPYK inhibitor
CC1CCN(C(c2ccc(N(C)C)cc2)c2nnnn2C(C)(C)C)CC1 (configuration not stated)	17%	5.6µM*	-2%	?
COc1ccc(N2C(=O)CC(NCCNc3ccc([N+](=O)[O-])cn3)C2=O)cc1 (configuration not stated)	-7%	14µM*	-4%	-1%
CCCCOc1ccc(C(O)(CCN2CCOCC2)c2ccccc2)cc1 (configuration not stated)	-4%	14µM*	-5%	0%
CCOC(=O)CSc1snnc1C	-10%	·	5%	3%
Cc1ccc2c(c1)NC(=O)C(CC(=O)NCCCN1CCCC1=O)O2 (configuration not stated)	-11%	-21%	10%	-2%
O=C(CCc1ccc(S(=O)(=O)NCc2ccccc2)cc1)NCc1ccco1	6%	-2%	-27%	6%
CC(=O)c1ccc(OCc2cc(C(=O)N3CC[C@@H]4CCCC[C@H]4C3)no2)cc1	-8%	13µM*	-5%	5%
CCc1nc(Nc2ccncc2)c2oc3ccccc3c2n1	-21%	10%	-2%	-6%
Cc1c(C)n(Cc2ccccc2)c2ncnc(N)c12	0%	0%	-5%	8%
CCC(C)S(=O)(=O)c1oc(-c2ccc(F)cc2)nc1S(=O)(=O)c1ccc(F)cc1 (configuration not stated)	?	5.6µM*	·	4%
Cc1ccc(N(CC(=O)Nc2ccc(Br)cc2)S(=O)(=O)c2cccs2)cc1	5%	1%	·	-1%
O=C1CC(/C=C/c2ccccn2)=Nc2ccccc2N1	?	?	-4%	-10%
COc1ccc(CCNC(=O)c2ccc(CNS(=O)(=O)c3cc(C)ccc3C)cc2)cc1OC	20µM*	0%	8%	-6%
Cc1c(C(=O)N(C)Cc2ccccc2)sc2nc(-c3ccc(F)cc3)cn12	2%	23%	·	0%
COc1ccc(N2CC(C(=O)Nc3ccc(NC(C)=O)cc3)CC2=O)cc1 (configuration not stated)	-3%	-6%	·	-4%
Cc1cc(N2CCN(C(c3ccccc3)c3ccccc3)CC2)n2ncnc2n1	?	5%	34%	0%
CCOc1ccc(CCNC(=O)c2ccc(C)c(S(=O)(=O)N3CCOCC3)c2)cc1OCC	22µM*	·	2%	-1%
COc1ccc(S(=O)(=O)Cc2ccc(C(=O)NCc3cccnc3)o2)cc1	?	35µM*	-1%	-4%
CC1(C)CC(C(=O)N2CCOc3ccc(CN4CCC(Oc5cccnc5)CC4)cc3C2)CCO1 (configuration not stated)	-10%	·	·	·
CCOc1ccc(N2C(=O)c3[nH]nc(-c4ccc(OC)cc4)c3C2c2cccs2)cc1 (configuration not stated)	40µM*	-2%	·	-6%
COc1ccc(N=Cc2nc(-c3ccccc3)oc2OC(C)=O)cc1	-22%	?	0%	1%
CCCc1[nH]nc2c1C(c1ccccc1OCC)C(C#N)=C(N)O2 (configuration not stated)	-20%	?	-12%	-1%
Cc1cc(/C=C2\C(=O)NC(=O)N(c3ccccc3F)C2=O)c(C)n1-c1cc(C(=O)O)cc(C(=O)O)c1	-17%	8.9µM*	·	-18%
COc1ccc(C(O)(CCc2ccccc2)CCN2CCCCC2)cc1 (configuration not stated)	-5%	2.8µM*	-25%	-10%
O=C(O)c1ccc2c(c1)C(=O)N(c1cccc(C(=O)/C=C/c3ccccc3)c1)C2=O	25µM*	25µM*	-9%	0%
Cc1cc(C(=O)Nc2ccccc2-c2nc(CNC(=O)c3sc(C)nc3C)c(C)o2)c(C)o1	1%	·	·	·
Cn1cc(C=C2C(=O)NC(=O)NC2=O)c2ccccc21	1%	?	16%	6%
CCCCNc1c(-c2cccc(-c3ccc(OC)cc3)c2)nc2cc(C)ccn12	25µM*	·	-27%	-5%
CC(=O)CCc1oc2ccc(C)cc2c1-c1ccc(C)o1	-9%	25µM*	-23%	-11%
O=C(CN1C(=O)c2ccccc2C1=O)NCC1Cc2cccc(-c3ncccn3)c2O1 (configuration not stated)	3%	·	·	·
